# Data taken from PubChem BioAssay (EPA / NIEHS).
# The source made the active and inactive calls. The calls were made as follows: active = hit-call score of the fitted dose curve at least 0.9, where 1 is the maximum; inactive = score below 0.9.
# Tests used:
# [1] = read-out: Interleukin-1 alpha (IL1a), IL1A (gene 3552); assay: BSK_KF3CT_IL1a: BioMAP Diversity Plus: KF3CT Assay for Interleukin-1 alpha (IL1a) Biomarker Activity (AID 2283070); details: primary human keratinocytes with fibroblasts; actives raise or lower the signal
# In short: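 Primary skin co-culture (keratinocytes, foreskin fibroblasts), 24 h exposure; ELISA for IL-1a; bidirectional curve fit vs DMSO.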
# [2] = read-out: TIMP metallopeptidase inhibitor 2 (TIMP2), TIMP2 (gene 7077); assay: BSK_KF3CT_TIMP2: BioMAP Diversity Plus: KF3CT Assay for TIMP metallopeptidase inhibitor 2 (TIMP2) Biomarker Activity (AID 2283071); details: primary human keratinocytes with fibroblasts; actives raise or lower the signal
# In short: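 TIMP-2 measured by ELISA at 24 h in human keratinocyte/fibroblast primary co-cultures exposed to chemicals. Both increases and decreases were fitted against DMSO. Parallel cultures were stained with SRB for total protein as an overt-cytotoxicity check.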
# [3] = read-out: Transforming growth factor beta 1 (TGFb1), TGFB1 (gene 7040); assay: BSK_KF3CT_TGFb1: BioMAP Diversity Plus: KF3CT Assay for Transforming growth factor beta 1 (TGFb1) Biomarker Activity (AID 2283072); details: primary human keratinocytes with fibroblasts; actives raise or lower the signal
# In short: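 ELISA quantifies TGF-b1 at 24 h post-dose in a primary human skin co-culture of keratinocytes and fibroblasts, with gain or loss judged against DMSO. Parallel SRB total-protein staining flags overt cytotoxicity.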
# [4] = read-out: C-C motif chemokine 2 (Homo sapiens) (UniProt P13500); assay: BSK_KF3CT_MCP1: BioMAP Diversity Plus: KF3CT Assay for Monocyte Chemoattractant Protein 1 (MCP1/CCL2) Biomarker Activity (AID 2283073); details: primary human keratinocytes with fibroblasts; actives raise or lower the signal
# In short: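 Human keratinocyte plus foreskin fibroblast primary co-culture exposed to chemical for 24 h. MCP-1 levels measured by ELISA. Bidirectional curve fitting relative to DMSO negative control as baseline.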
# [5] = read-out: Matrix Metallopeptidase 9 (MMP9), MMP9 (gene 4318); assay: BSK_KF3CT_MMP9: BioMAP Diversity Plus: KF3CT Assay for Matrix Metallopeptidase 9 (MMP9) Biomarker Activity (AID 2283074); details: primary human keratinocytes with fibroblasts; actives raise or lower the signal;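 as to AC50: MMP9 protein level quantified by ELISA in the co-culture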
# In short: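 ELISA read-out of MMP-9 at 24 h post-dosing in a co-culture of human skin keratinocytes and foreskin fibroblasts. Gain or loss of signal was fitted in both directions against DMSO.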
# CD40, CD40 (gene 958) [6] = assay: BSK_LPS_CD40: BioMAP Diversity Plus: LPS Assay for CD40 Biomarker Activity (AID 2283076); details: primary human HUVEC with PBMC; actives raise or lower the signal
# In short: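 Primary human umbilical vein endothelial cells co-cultured with peripheral blood mononuclear cells, LPS-stimulated, were dosed with chemical and read 24 h later. CD40 levels were measured by ELISA and fitted bidirectionally against DMSO as negative control and baseline.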
# [7] = read-out: E-selectin (Homo sapiens) (UniProt P16581); assay: BSK_LPS_Eselectin: BioMAP Diversity Plus: LPS Assay for Eselectin Biomarker Activity (AID 2283077); details: primary human HUVEC with PBMC; actives raise or lower the signal
# In short: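 Human umbilical vein endothelial cells co-cultured with peripheral blood mononuclear cells under LPS stimulation; E-selectin measured by ELISA 24 h after chemical dosing. Activity fitted bidirectionally against DMSO as negative control and baseline.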
# [8] = read-out: Interleukin-8 (IL8), CXCL8 (gene 3576); assay: BSK_LPS_IL8: BioMAP Diversity Plus: LPS Assay for Interleukin-8 (IL8) Biomarker Activity (AID 2283078); details: primary human HUVEC with PBMC; actives raise or lower the signal
# In short: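 Human umbilical vein endothelial cells co-cultured with PBMC were stimulated with LPS; IL-8 levels were measured by ELISA 24 h after chemical dosing. Activity was fitted bidirectionally against DMSO as negative control and baseline.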
# [9] = BSK_LPS_SRB: Viability Assessment in the BioMAP Diversity Plus: LPS Assay (AID 2283079); details: primary human HUVEC with PBMC;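 also: total protein by sulforhodamine B absorbance as a cytotoxicity measure; measured one day after compound addition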
# In short: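 Human umbilical vein endothelial cells co-cultured with PBMC (LPS system) were dosed for 24 h. Total protein was stained with 0.1% sulforhodamine B after 10% TCA fixation, read at 560 nm, and fitted bidirectionally against DMSO baseline.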
# [10] = read-out: Interleukin-1 alpha (IL1a), IL1A (gene 3552); assay: BSK_LPS_IL1a: BioMAP Diversity Plus: LPS Assay for Interleukin-1 alpha (IL1a) Biomarker Activity (AID 2283080); details: primary human HUVEC with PBMC; actives raise or lower the signal
# In short: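 Human umbilical vein endothelial cells co-cultured with peripheral blood mononuclear cells were LPS-stimulated and exposed to test chemicals for 24 h. IL-1 alpha was quantified by ELISA, with bidirectional curve fitting against DMSO as the negative control and baseline.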
# [11] = read-out: Monocyte Chemoattractant Protein-1 (MCP1), CCL2 (gene 6347); assay: BSK_LPS_MCP1: BioMAP Diversity Plus: LPS Assay for Monocyte Chemoattractant Protein-1 (MCP1) Biomarker Activity (AID 2283081); details: primary human HUVEC with PBMC; actives raise or lower the signal;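 as to AC50: co-culture stimulated with LPS; secreted MCP-1 protein quantified by ELISA in culture supernatant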
# In short: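 HUVEC plus PBMC co-culture (human primary cells, LPS system) exposed to test chemical for 24 h; MCP-1 measured by ELISA. Bidirectional curve fitting against DMSO baseline; parallel SRB total-protein staining flags overt cytotoxicity.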
# [12] = BSK_LPS_PGE2: BioMAP Diversity Plus: LPS Assay for Prostaglandin E2 (PGE2) Biomarker Activity (AID 2283082); details: primary human HUVEC with PBMC; actives raise or lower the signal;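 as to AC50: secreted prostaglandin E2 measured by ELISA in LPS-stimulated co-culture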
# In short: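 PGE2 release measured by ELISA in an LPS-activated co-culture of human umbilical vein endothelial cells and peripheral blood mononuclear cells, read at 24 h post-dosing. DMSO served as baseline for bidirectional curve fitting.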
# [13] = read-out: Tumor necrosis factor (Homo sapiens) (UniProt P01375); assay: BSK_LPS_TNFa: BioMAP Diversity Plus: LPS Assay for Tumour Necrosis Factor alpha (TNFa) Biomarker Activity (AID 2283085); details: primary human HUVEC with PBMC; actives raise or lower the signal;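 as to AC50: TNFa protein level quantified by ELISA in the co-culture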
# In short: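 TNFa was quantified by ELISA in LPS-activated co-cultures of human endothelial cells and PBMC, 24 h post-dosing. Both increases and decreases versus DMSO were fitted.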
# [14] = read-out: Vascular cell adhesion molecule 1 (VCAM1), VCAM1 (gene 7412); assay: BSK_LPS_VCAM1: BioMAP Diversity Plus: LPS Assay for Vascular cell adhesion molecule 1 (VCAM1) Biomarker Activity (AID 2283086); details: primary human HUVEC with PBMC; actives raise or lower the signal
# In short: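 VCAM-1 quantified by ELISA in an LPS-activated co-culture of human endothelial cells and peripheral blood mononuclear cells, read 24 h post-treatment. Fitted in both directions versus DMSO; parallel SRB staining flags overt cytotoxicity.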
# CD38, CD38 (gene 952) = assay: BSK_SAg_CD38: BioMAP Diversity Plus: SAg Assay for CD38 Biomarker Activity (AID 2283087); details: primary human HUVEC with PBMC; actives raise or lower the signal
# In short: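 CD38 quantified by ELISA (fluorescence) in a superantigen-activated endothelial cell–PBMC co-culture at 24 h post-dose. Activity fitted in both directions relative to DMSO; parallel SRB and Alamar Blue cytotoxicity read-outs.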
# CD40, CD40 (gene 958) [15] = assay: BSK_SAg_CD40: BioMAP Diversity Plus: SAg Assay for CD40 Biomarker Activity (AID 2283088); details: primary human HUVEC with PBMC; actives raise or lower the signal
# In short: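 Human umbilical vein endothelial cells co-cultured with PBMC; CD40 levels measured by ELISA with fluorescence read-out 24 h after chemical dosing. Gain or loss of signal fitted bidirectionally against DMSO baseline.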
# CD69, CD69 (gene 969) = assay: BSK_SAg_CD69: BioMAP Diversity Plus: SAg Assay for CD69 Biomarker Activity (AID 2283089); details: primary human HUVEC with PBMC; actives raise or lower the signal;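 as to AC50: cell surface CD69 protein quantified by ELISA with fluorescence detection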
# In short: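 Endothelial/PBMC co-culture; chemical added; 24 h incubation; CD69 ELISA with fluorescence detection; bidirectional fit vs DMSO.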
# [16] = read-out: urokinase plasminogen activator (uPA), PLAU (gene 5328); assay: BSK_KF3CT_uPA: BioMAP Diversity Plus: KF3CT Assay for urokinase plasminogen activator (uPA) Biomarker Activity (AID 2283075); details: primary human keratinocytes with fibroblasts; actives raise or lower the signal
# In short: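 Skin co-culture (keratinocytes + foreskin fibroblasts), human primary; 24 h post-dose; uPA by ELISA; gain/loss fit vs DMSO baseline.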
# [17] = read-out: Macrophage colony-stimulating factor (MCSF), CSF1 (gene 1435); assay: BSK_LPS_MCSF: BioMAP Diversity Plus: LPS Assay for Macrophage colony-stimulating factor (MCSF) Biomarker Activity (AID 2283083); details: primary human HUVEC with PBMC; actives raise or lower the signal
# In short: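 Human umbilical vein endothelial cells co-cultured with peripheral blood mononuclear cells were exposed to compound for 24 h. M-CSF levels were measured by ELISA, and bidirectional curve fitting used DMSO as the negative control and baseline.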
# [18] = read-out: Tissue Factor, F3 (gene 2152); assay: BSK_LPS_TissueFactor: BioMAP Diversity Plus: LPS Assay for Tissue Factor Biomarker Activity (AID 2283084); details: primary human HUVEC with PBMC; actives raise or lower the signal
# In short: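 Human umbilical vein endothelial cells co-cultured with peripheral blood mononuclear cells were dosed and stimulated with LPS. Cell-surface CD142 was quantified by ELISA at 24 h. Activity was fitted bidirectionally against DMSO baseline.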
# Sequence of E-selectin (Homo sapiens) (P16581 whole entry, looked up): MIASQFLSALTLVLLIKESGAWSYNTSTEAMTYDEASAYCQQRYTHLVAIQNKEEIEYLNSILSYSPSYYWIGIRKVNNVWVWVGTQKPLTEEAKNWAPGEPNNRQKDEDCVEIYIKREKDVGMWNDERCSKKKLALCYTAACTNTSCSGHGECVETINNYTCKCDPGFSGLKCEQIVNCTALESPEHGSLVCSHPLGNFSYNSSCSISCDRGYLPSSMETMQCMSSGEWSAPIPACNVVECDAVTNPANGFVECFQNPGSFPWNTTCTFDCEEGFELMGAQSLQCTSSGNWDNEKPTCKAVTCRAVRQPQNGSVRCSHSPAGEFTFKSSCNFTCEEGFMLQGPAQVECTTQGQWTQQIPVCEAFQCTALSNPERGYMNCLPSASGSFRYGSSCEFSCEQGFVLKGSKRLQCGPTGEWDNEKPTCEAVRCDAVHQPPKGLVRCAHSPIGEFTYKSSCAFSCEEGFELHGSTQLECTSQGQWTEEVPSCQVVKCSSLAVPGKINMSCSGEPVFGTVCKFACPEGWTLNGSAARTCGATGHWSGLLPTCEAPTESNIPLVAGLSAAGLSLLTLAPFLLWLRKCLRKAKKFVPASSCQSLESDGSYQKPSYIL
# Sequence of Tumor necrosis factor (Homo sapiens) (P01375 whole entry, looked up): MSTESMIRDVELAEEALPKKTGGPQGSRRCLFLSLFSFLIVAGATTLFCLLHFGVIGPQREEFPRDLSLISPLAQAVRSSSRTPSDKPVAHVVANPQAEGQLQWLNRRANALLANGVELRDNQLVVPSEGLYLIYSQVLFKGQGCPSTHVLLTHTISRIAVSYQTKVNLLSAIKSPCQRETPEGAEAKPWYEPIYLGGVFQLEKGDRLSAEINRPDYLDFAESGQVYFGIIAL
smiles,measurement,setting,value
NC(N)=O,outcome,[1],inactive
same,outcome,[2],inactive
same,outcome,[3],inactive
same,outcome,[4],inactive
same,outcome,[5],inactive
same,outcome,"CD40, CD40 (gene 958) [6]",inactive
same,outcome,[7],inactive
same,outcome,[8],inactive
same,outcome,[9],inactive
same,outcome,[10],inactive
same,outcome,[11],inactive
same,outcome,[12],inactive
same,outcome,[13],inactive
same,outcome,[14],inactive
same,outcome,"CD38, CD38 (gene 952)",inactive
same,outcome,"CD40, CD40 (gene 958) [15]",inactive
same,outcome,"CD69, CD69 (gene 969)",inactive
CCCCCCCCCCCCCCO,outcome,[1],inactive
same,outcome,[2],inactive
same,outcome,[3],inactive
same,outcome,[4],inactive
same,outcome,[5],inactive
same,outcome,[16],inactive
same,AC50,"CD40, CD40 (gene 958) [6]",36.6 µM (active)
same,AC50,[9],30.7 µM (active)
same,AC50,[10],30.2 µM (active)
same,AC50,[11],31.2 µM (active)
same,outcome,[12],inactive
same,AC50,[17],31.5 µM (active)
same,AC50,[18],33.3 µM (active)
same,outcome,[13],inactive
same,AC50,[14],29.6 µM (active)
same,AC50,"CD38, CD38 (gene 952)",31.1 µM (active)
same,AC50,"CD40, CD40 (gene 958) [15]",34.1 µM (active)
same,AC50,"CD69, CD69 (gene 969)",30.6 µM (active)
FC(F)(F)C(F)(F)C(F)(F)C(F)(F)C(F)(F)C(F)(F)I,outcome,[1],inactive
same,outcome,[2],inactive
same,outcome,[4],inactive
same,outcome,[5],inactive
same,outcome,[16],inactive
same,outcome,"CD40, CD40 (gene 958) [6]",inactive
same,outcome,[7],inactive
same,outcome,[8],inactive
same,outcome,[9],inactive
same,outcome,[10],inactive
same,outcome,[11],inactive
same,outcome,[12],inactive
same,outcome,[17],inactive
same,outcome,[18],inactive
same,outcome,[13],inactive
same,outcome,[14],inactive
same,outcome,"CD38, CD38 (gene 952)",inactive
same,outcome,"CD40, CD40 (gene 958) [15]",inactive
same,outcome,"CD69, CD69 (gene 969)",inactive
CCc1ccc(O)c(C(C)(C)C)c1,AC50,[1],30.5 µM (active)
same,AC50,[2],36.5 µM (active)
same,AC50,[3],33.5 µM (active)
same,AC50,[4],36.8 µM (active)
same,AC50,[5],34.7 µM (active)
same,AC50,[16],35.3 µM (active)
same,outcome,"CD40, CD40 (gene 958) [6]",inactive
same,outcome,[7],inactive
same,AC50,[9],32 µM (active)
same,outcome,[10],inactive
same,outcome,[11],inactive
same,AC50,[12],25.3 µM (active)
same,outcome,[17],inactive
same,AC50,[13],36.6 µM (active)
same,AC50,[14],30.5 µM (active)
same,AC50,"CD38, CD38 (gene 952)",26.7 µM (active)
same,AC50,"CD40, CD40 (gene 958) [15]",36 µM (active)
same,outcome,"CD69, CD69 (gene 969)",inactive
OCC(CO)(CO)CO,outcome,[1],inactive
same,outcome,[2],inactive
same,outcome,[3],inactive
same,outcome,[4],inactive
same,outcome,[5],inactive
same,outcome,[16],inactive
same,outcome,"CD40, CD40 (gene 958) [6]",inactive
same,outcome,[7],inactive
same,outcome,[9],inactive
same,outcome,[10],inactive
same,outcome,[11],inactive
same,outcome,[12],inactive
same,outcome,[17],inactive
same,outcome,[13],inactive
same,outcome,[14],inactive
same,outcome,"CD38, CD38 (gene 952)",inactive
same,outcome,"CD40, CD40 (gene 958) [15]",inactive
same,outcome,"CD69, CD69 (gene 969)",inactive
C[Si](C)(C)C(F)(F)C(F)(F)C(F)(F)F,outcome,[1],inactive
same,outcome,[2],inactive
same,outcome,[4],inactive
same,outcome,[5],inactive
same,outcome,[16],inactive
same,outcome,"CD40, CD40 (gene 958) [6]",inactive
same,outcome,[7],inactive
same,outcome,[8],inactive
same,outcome,[9],inactive
same,outcome,[10],inactive
same,outcome,[11],inactive
same,outcome,[12],inactive
same,outcome,[17],inactive
same,outcome,[18],inactive
same,outcome,[13],inactive
same,outcome,[14],inactive
same,outcome,"CD38, CD38 (gene 952)",inactive
same,outcome,"CD40, CD40 (gene 958) [15]",inactive
same,outcome,"CD69, CD69 (gene 969)",inactive
OC[C@H]1O[C@@](CO)(O[C@H]2O[C@H](CO)[C@@H](O)[C@H](O)[C@H]2O)[C@@H](O)[C@@H]1O,outcome,[1],inactive
same,outcome,[2],inactive
same,outcome,[3],inactive
same,outcome,[4],inactive
same,outcome,[5],inactive
same,outcome,[16],inactive
same,outcome,"CD40, CD40 (gene 958) [6]",inactive
same,outcome,[7],inactive
same,outcome,[9],inactive
same,outcome,[10],inactive
same,outcome,[11],inactive
same,outcome,[12],inactive
same,outcome,[17],inactive
same,outcome,[13],inactive
same,outcome,[14],inactive
same,outcome,"CD38, CD38 (gene 952)",inactive
same,outcome,"CD40, CD40 (gene 958) [15]",inactive
same,outcome,"CD69, CD69 (gene 969)",inactive
